Binding signal data for 40 sequences are collected here from publication PMC7862700, “An all-to-all approach to the identification of sequence-specific readers for epigenetic DNA modifications on cytosine”.

One assay deals with T1, ETV3L (Homo sapiens, UniProt Q6ZN32 1-361).
T1 sequence: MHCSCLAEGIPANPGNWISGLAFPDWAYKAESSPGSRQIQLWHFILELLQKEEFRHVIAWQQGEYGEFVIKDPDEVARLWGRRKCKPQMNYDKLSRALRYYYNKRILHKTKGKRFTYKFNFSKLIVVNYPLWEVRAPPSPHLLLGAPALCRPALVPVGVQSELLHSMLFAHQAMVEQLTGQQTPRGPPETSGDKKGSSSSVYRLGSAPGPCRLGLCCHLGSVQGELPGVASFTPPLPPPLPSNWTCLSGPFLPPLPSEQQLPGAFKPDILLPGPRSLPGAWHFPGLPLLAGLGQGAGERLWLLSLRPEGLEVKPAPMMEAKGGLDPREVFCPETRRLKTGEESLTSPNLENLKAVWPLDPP
Kind of assay: DAPPL (digital affinity profiling via proximity ligation, sequencing); 10 mM Tris-HCl pH 7.5, 50 mM NaCl, 1 mM DTT, 4% glycerol, room temperature, 30 min; GST-TFs on glutathione beads, 16-mer random dsDNA library, 0.1% formaldehyde crosslink after washing; high values mean tight binding. Conditions: protein: recombinant; tags: N-terminal GST; dsDNA, one strand shown. The essentials:
(§1)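 Binding signal is given per hexamer as its read frequency for a factor divided by its frequency in the tag-only sample. GST-fused human transcription factors were expressed in yeast, captured on glutathione beads, barcoded with DNA and pooled with that sample, then incubated with 200 nmole of a 16-mer random double-stranded DNA library in Tris/NaCl/DTT/glycerol buffer for 30 min at room temperature. The pools were then washed, crosslinked, proximity-ligated, amplified by PCR and sequenced on an Illumina NextSeq500.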
GACTCT: the binding signal was 1.32 fold enrichment (6-mer frequency, TF over GST control).
The same measure, in the same setting: for TTCAAG the value was 1.31 fold enrichment (6-mer frequency, TF over GST control); for GCTTTG, 1.19 fold enrichment (6-mer frequency, TF over GST control); for TCACCT, 1.17 fold enrichment (6-mer frequency, TF over GST control).
On the same count and under the same terms, the value for TGTTGC was 1.37 fold enrichment (6-mer frequency, TF over GST control); that for CCTTAA was 1.44 fold enrichment (6-mer frequency, TF over GST control); that for ACTTCC was 7.94 fold enrichment (6-mer frequency, TF over GST control).
Still for that read-out and setting: the value for TGTTAA was 1.14 fold enrichment (6-mer frequency, TF over GST control); that for TTACTA was 1.32 fold enrichment (6-mer frequency, TF over GST control); that for GATTCC was 1.22 fold enrichment (6-mer frequency, TF over GST control).
As for TTACTC, the binding signal is 1.15 fold enrichment (6-mer frequency, TF over GST control).
On the same count and under the same terms, the value for AAGTAA was 1.31 fold enrichment (6-mer frequency, TF over GST control); that for ATCTGG was 1.2 fold enrichment (6-mer frequency, TF over GST control).
For GAAATC, the binding signal was 1.42 fold enrichment (6-mer frequency, TF over GST control).
On to AACCCT, for which the binding signal is 1.24 fold enrichment (6-mer frequency, TF over GST control).
Same read-out and setting: for TCTCAC the value was 1.33 fold enrichment (6-mer frequency, TF over GST control).
Still for that read-out and setting: the value for TTTAAA was 1.35 fold enrichment (6-mer frequency, TF over GST control).
On the same count and under the same terms, for CTATGC the value was 1.52 fold enrichment (6-mer frequency, TF over GST control); for CATCCT, 1.69 fold enrichment (6-mer frequency, TF over GST control); for TCTTTG, 1.24 fold enrichment (6-mer frequency, TF over GST control).
On to TTGTAT, for which the binding signal was 1.37 fold enrichment (6-mer frequency, TF over GST control).
Regarding ATGACC, the binding signal was 1.51 fold enrichment (6-mer frequency, TF over GST control).
The same measure, in the same setting: for AATGCC the value was 1.07 fold enrichment (6-mer frequency, TF over GST control); for TACTAT, 1.25 fold enrichment (6-mer frequency, TF over GST control); for TATTCC, 1.73 fold enrichment (6-mer frequency, TF over GST control).
The same measure, in the same setting: for TTTCTA the value was 1.3 fold enrichment (6-mer frequency, TF over GST control).
The same measure, in the same setting: the value for TCTCTA was 1.29 fold enrichment (6-mer frequency, TF over GST control); that for CCGAAC was 1.27 fold enrichment (6-mer frequency, TF over GST control).
As to CTGCGA, the binding signal was 1.4 fold enrichment (6-mer frequency, TF over GST control).
Regarding GTATCC, the binding signal was 1.81 fold enrichment (6-mer frequency, TF over GST control).
The same measure, in the same setting: for TCCTTC the value was 1.9 fold enrichment (6-mer frequency, TF over GST control).
On the same count and under the same terms, the value for TTAACC was 1.32 fold enrichment (6-mer frequency, TF over GST control); that for ATTATA was 1.33 fold enrichment (6-mer frequency, TF over GST control); that for TCATTC was 1.28 fold enrichment (6-mer frequency, TF over GST control).
Same read-out and setting: for AAGTTC the value was 1.5 fold enrichment (6-mer frequency, TF over GST control); for TGCTTC, 2.16 fold enrichment (6-mer frequency, TF over GST control).
For ACAATC, the binding signal was 1.14 fold enrichment (6-mer frequency, TF over GST control).
The same measure, in the same setting: for TTTCCG the value was 3.52 fold enrichment (6-mer frequency, TF over GST control).
Turning to GATGGC, the binding signal is 1.3 fold enrichment (6-mer frequency, TF over GST control).
Turning to TCCCAT, the binding signal is 1.38 fold enrichment (6-mer frequency, TF over GST control).

In a further assay the target is T2, ETS2 (Homo sapiens, UniProt P15036 1-469).
T2 sequence: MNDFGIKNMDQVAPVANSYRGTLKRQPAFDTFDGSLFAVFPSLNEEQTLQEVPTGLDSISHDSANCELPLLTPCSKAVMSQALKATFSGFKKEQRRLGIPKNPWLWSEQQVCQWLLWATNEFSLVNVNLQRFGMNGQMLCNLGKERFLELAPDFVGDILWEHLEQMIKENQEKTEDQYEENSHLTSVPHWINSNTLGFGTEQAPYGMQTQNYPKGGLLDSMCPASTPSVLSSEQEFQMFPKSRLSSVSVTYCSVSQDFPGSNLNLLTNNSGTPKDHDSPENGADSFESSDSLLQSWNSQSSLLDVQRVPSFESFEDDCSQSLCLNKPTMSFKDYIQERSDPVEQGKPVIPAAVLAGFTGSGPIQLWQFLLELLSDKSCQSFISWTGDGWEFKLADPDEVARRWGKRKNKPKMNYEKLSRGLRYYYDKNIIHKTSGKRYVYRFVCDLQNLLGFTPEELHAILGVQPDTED
The assay is described as above. To be noted: protein: recombinant; tags: N-terminal GST; dsDNA, one strand shown. Put shortly: as §1
Consider GACTCT, for which the binding signal is 1.36 fold enrichment (6-mer frequency, TF over GST control).
Still for that read-out and setting: the value for TTCAAG was 1.21 fold enrichment (6-mer frequency, TF over GST control); that for GCTTTG was 1.16 fold enrichment (6-mer frequency, TF over GST control); that for TCACCT was 1.09 fold enrichment (6-mer frequency, TF over GST control).
As to TGTTGC, the binding signal was 1.3 fold enrichment (6-mer frequency, TF over GST control).
On the same count and under the same terms, for CCTTAA the value was 1.29 fold enrichment (6-mer frequency, TF over GST control).
Consider ACTTCC, for which the binding signal was 8.81 fold enrichment (6-mer frequency, TF over GST control).
The same measure, in the same setting: the value for TGTTAA was 1.11 fold enrichment (6-mer frequency, TF over GST control); that for TTACTA was 1.2 fold enrichment (6-mer frequency, TF over GST control); that for GATTCC was 1.14 fold enrichment (6-mer frequency, TF over GST control).
Regarding TTACTC, the binding signal is 1.37 fold enrichment (6-mer frequency, TF over GST control).
As for AAGTAA, the binding signal is 1.27 fold enrichment (6-mer frequency, TF over GST control).
The same measure, in the same setting: for ATCTGG the value was 1.11 fold enrichment (6-mer frequency, TF over GST control); for GAAATC, 1.41 fold enrichment (6-mer frequency, TF over GST control); for AACCCT, 1.26 fold enrichment (6-mer frequency, TF over GST control).
The same measure, in the same setting: the value for TCTCAC was 1.35 fold enrichment (6-mer frequency, TF over GST control).
For TTTAAA, the binding signal is 1.26 fold enrichment (6-mer frequency, TF over GST control).
The same measure, in the same setting: the value for CTATGC was 1.44 fold enrichment (6-mer frequency, TF over GST control).
The same measure, in the same setting: the value for CATCCT was 1.61 fold enrichment (6-mer frequency, TF over GST control); that for TCTTTG was 1.19 fold enrichment (6-mer frequency, TF over GST control).
As to TTGTAT, the binding signal is 1.4 fold enrichment (6-mer frequency, TF over GST control).
Turning to ATGACC, the binding signal is 1.66 fold enrichment (6-mer frequency, TF over GST control).
On the same count and under the same terms, for AATGCC the value was 1.17 fold enrichment (6-mer frequency, TF over GST control).
In the case of TACTAT, the binding signal was 1.37 fold enrichment (6-mer frequency, TF over GST control).
The same measure, in the same setting: the value for TATTCC was 1.58 fold enrichment (6-mer frequency, TF over GST control); that for TTTCTA was 1.37 fold enrichment (6-mer frequency, TF over GST control).
On the same count and under the same terms, the value for TCTCTA was 1.22 fold enrichment (6-mer frequency, TF over GST control); that for CCGAAC was 1.26 fold enrichment (6-mer frequency, TF over GST control); that for CTGCGA was 1.29 fold enrichment (6-mer frequency, TF over GST control).
Same read-out and setting: the value for GTATCC was 1.84 fold enrichment (6-mer frequency, TF over GST control); that for TCCTTC was 2.09 fold enrichment (6-mer frequency, TF over GST control); that for TTAACC was 1.29 fold enrichment (6-mer frequency, TF over GST control).
Consider ATTATA, for which the binding signal is 1.37 fold enrichment (6-mer frequency, TF over GST control).
On the same count and under the same terms, the value for TCATTC was 1.13 fold enrichment (6-mer frequency, TF over GST control).
On the same count and under the same terms, the value for AAGTTC was 1.55 fold enrichment (6-mer frequency, TF over GST control); that for TGCTTC was 2.06 fold enrichment (6-mer frequency, TF over GST control).
In the case of ACAATC, the binding signal is 1.17 fold enrichment (6-mer frequency, TF over GST control).
With TTTCCG, the binding signal was 3.92 fold enrichment (6-mer frequency, TF over GST control).
On the same count and under the same terms, the value for GATGGC was 1.27 fold enrichment (6-mer frequency, TF over GST control).
Consider TCCCAT, for which the binding signal is 1.4 fold enrichment (6-mer frequency, TF over GST control).

A further assay deals with T3, SPDEF (Homo sapiens, UniProt O95238 1-335).
T3 sequence: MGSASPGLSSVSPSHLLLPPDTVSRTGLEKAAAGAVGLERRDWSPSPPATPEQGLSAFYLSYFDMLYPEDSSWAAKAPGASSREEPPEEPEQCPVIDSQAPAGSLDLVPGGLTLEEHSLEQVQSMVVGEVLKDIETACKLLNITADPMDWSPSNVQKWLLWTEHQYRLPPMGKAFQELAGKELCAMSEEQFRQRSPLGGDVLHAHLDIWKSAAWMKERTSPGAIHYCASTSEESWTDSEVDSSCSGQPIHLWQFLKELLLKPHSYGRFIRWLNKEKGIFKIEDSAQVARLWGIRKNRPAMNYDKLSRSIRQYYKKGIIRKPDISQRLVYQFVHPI
The description is as above. Conditions: protein: recombinant; tags: N-terminal GST; dsDNA, one strand shown. Put shortly: as §1
On to GACTCT, for which the binding signal is 1.21 fold enrichment (6-mer frequency, TF over GST control).
The same measure, in the same setting: the value for TTCAAG was 1.31 fold enrichment (6-mer frequency, TF over GST control).
On the same count and under the same terms, for GCTTTG the value was 1.12 fold enrichment (6-mer frequency, TF over GST control); for TCACCT, 1.22 fold enrichment (6-mer frequency, TF over GST control); for TGTTGC, 1.33 fold enrichment (6-mer frequency, TF over GST control).
The same measure, in the same setting: for CCTTAA the value was 1.44 fold enrichment (6-mer frequency, TF over GST control); for ACTTCC, 8.64 fold enrichment (6-mer frequency, TF over GST control).
In the case of TGTTAA, the binding signal was 1.09 fold enrichment (6-mer frequency, TF over GST control).
Regarding TTACTA, the binding signal is 1.21 fold enrichment (6-mer frequency, TF over GST control).
On the same count and under the same terms, for GATTCC the value was 1.29 fold enrichment (6-mer frequency, TF over GST control).
On the same count and under the same terms, the value for TTACTC was 1.28 fold enrichment (6-mer frequency, TF over GST control); that for AAGTAA was 1.23 fold enrichment (6-mer frequency, TF over GST control).
Take ATCTGG: the binding signal was 1.06 fold enrichment (6-mer frequency, TF over GST control).
Regarding GAAATC, the binding signal was 1.4 fold enrichment (6-mer frequency, TF over GST control).
Still for that read-out and setting: the value for AACCCT was 1.17 fold enrichment (6-mer frequency, TF over GST control); that for TCTCAC was 1.23 fold enrichment (6-mer frequency, TF over GST control).
As for TTTAAA, the binding signal is 1.16 fold enrichment (6-mer frequency, TF over GST control).
On the same count and under the same terms, for CTATGC the value was 1.49 fold enrichment (6-mer frequency, TF over GST control).
Still for that read-out and setting: the value for CATCCT was 2.33 fold enrichment (6-mer frequency, TF over GST control); that for TCTTTG was 1.06 fold enrichment (6-mer frequency, TF over GST control).
